Results published in PubChem BioAssay (NCATS).
A number with no mark means an inactive call. Inconclusive results are not listed. Active and inactive are the calls of the source. Calls come from the whole dose curve; as a rule, active = well fitted inhibition curve with a large enough effect; inconclusive = small, poorly fitted or top-dose-only effect; inactive = flat fitted curve, though single readings scatter. *1 amine or outer side, *2 acyl side, *3 side chain or, on linkers, in order; H or OH if unused. Where a SMILES comes first, the peptide text is derived from it. [ ]: non-standard residue; d: D form. X13 = O=C(C(CC(O)CO)O[*:1])[*:2]; NMeV = CN[CH](C(=O)O)C(C)C; NMeA = CN[CH](C)C(=O)O; βAla = NCCC(=O)O

molecular target: Phospholipid hydroperoxide glutathione peroxidase GPX4 (Homo sapiens) (UniProt P36969); assay: Primary qHTS Assay for Inhibitors of Recombinant Selenoprotein Glutathione Peroxidase 4 (GPX4) (AID 1845192); conditions: recombinant GPX4, GR-coupled NADPH fluorescence, 15 min; series mostly up to 27.8 µM; activity change, negative = inhibition: at the top concentration; note: nearly all actives have a fitted effect of over 65% in size; for activity change, negative = inhibition: % is set by controls: 0 for no effect and ±100 for the full control effect
Sequence (P36969 whole entry, looked up): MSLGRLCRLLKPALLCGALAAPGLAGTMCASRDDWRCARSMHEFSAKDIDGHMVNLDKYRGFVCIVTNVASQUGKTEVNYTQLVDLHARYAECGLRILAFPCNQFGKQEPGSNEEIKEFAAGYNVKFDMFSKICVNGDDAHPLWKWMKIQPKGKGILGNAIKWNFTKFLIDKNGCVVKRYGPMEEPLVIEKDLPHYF
Outline: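 NADPH consumption, followed by fluorescence at 340/450 nm between 0 and 15 min, reports GPX4 activity via coupled glutathione reductase (100 nM). Enzyme 200 nM was pre-exposed to compound 30 min; 0.5 mM cumene hydroperoxide and 1 mM GSH served as substrates.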

Structure (SMILES)	outcome	activity change, negative = inhibition
O=C(Nc1ccn(Cc2c(F)cccc2C(F)(F)F)n1)c1c(F)cccc1F	inactive [at 15.3 µM]	–
COc1ccc(C(=O)NCc2cc(C(C)C)no2)cc1OC1CCN(C)CC1	–	12.1% [at 50 µM]
C=C1CC[C@H]2[C@@](C)(CCC(O)[C@@]2(C)CO)[C@@H]1/C=C/C(=C\C(=O)O)C(=O)O (some centres undefined)	–	2.87%
NC(=O)[C@H](Cc1ccccc1)NC(=O)[C@H](CCCN=C(N)N)NC(=O)C12CC3CC(CC(C3)C1)C2	–	-0.516% [at 9.73 µM]
COc1cc(C(C)=O)ccc1O[C@@H]1O[C@H](CO)[C@@H](O)[C@H](O)[C@H]1O	–	-1.29%
CCCC(=O)Nc1cccc(NC(=O)c2ccccc2Br)c1	–	1.57% [at 50 µM]
Cc1occc(=O)c1O[C@@H]1O[C@H](COC(=O)CC(C)(O)CC(=O)O)[C@@H](O)[C@H](O)[C@H]1O (some centres undefined)	–	1.64%
Cc1cc(Cn2cnc3c2CC(C(=O)O)N(C(=O)C(c2ccccc2)c2ccccc2)C3)ccc1N(C)C (centres undefined)	–	4.66% [at 50 µM]
CSCC[C@H](NC(=O)[C@H](CO)NC(=O)[C@H](CCC(=O)O)NC(C)=O)C(=O)N[C@H](C=O)CC(=O)O (Ac-ESMD-aldehyde)	–	-11.7% [at 9.73 µM]
CCC(=O)OCC(=O)[C@@]1(OC(=O)CC)[C@@H](C)C[C@H]2[C@@H]3CCC4=CC(=O)C=C[C@]4(C)[C@@]3(F)[C@@H](O)C[C@@]21C	–	-23% [at 50 µM]
C[C@@H]1O[C@@H](O[C@@H]2[C@@H](O)[C@H](O[C@H]3[C@H](O[C@H]4CC[C@@]5(C)C(CC[C@]6(C)C5CC=C5[C@@H]7CC(C)(C)CC[C@]7(C(=O)O[C@@H]7O[C@H](CO)[C@@H](O)[C@H](O)[C@H]7O)CC[C@]56C)C4(C)C)O[C@H](C(=O)O)[C@@H](O)[C@@H]3O)OC[C@H]2O)[C@H](O)[C@H](O)[C@H]1O (some centres undefined)	–	-0.625% [at 15.3 µM]
COc1ccc(CCc2nc3cc(-c4c(C)noc4C)ccc3n2C[C@H](C)N2CCOCC2)cc1Cl	–	5.14% [at 50 µM]
C=C1CCc2occ(C)c2[C@H]2[C@H]1[C@@]13O[C@@]1(C[C@@H](C)[C@H]3OC(C)=O)[C@H]1O[C@@]21C	–	1.01%
CC(NC(=O)c1ccccc1N)C(=O)O (centres undefined)	–	-2.45% [at 50 µM]
CC1(C)COC(=O)[C@@H]1O[C@@H]1O[C@H](CO)[C@@H](O)[C@H](O)[C@H]1O	–	2.6% [at 50 µM]
O=C(O)CCc1c(C(=O)O)[nH]c2cc(Cl)cc(Cl)c12	inactive	–
CC1(C)CC[C@]2(C(=O)O)CC[C@]3(C)C(=CCC4[C@@]5(C)C[C@H](O)[C@H](O[C@@H]6O[C@H](CO)[C@@H](O)[C@H](O)[C@H]6O)[C@@](C)(CO)C5[C@H](O)C[C@]43C)[C@@H]2C1 (some centres undefined)	–	4.5% [at 15.3 µM]
CCC(C)C1NC(=O)C2CCCN2C(=O)C(CC(O)CO)OC(=O)CCNC(=O)C(C)N(C)C(=O)C(C(C)C)N(C)C1=O (centres undefined) (cyclo([X13]PI[NMeV][NMeA][βAla]); configuration not given here)	–	-7.72% [at 15.3 µM]
CC(C)C1NC(=O)CNC(=O)C2CCCN2C(=O)C(Cc2c[nH]c3ccccc23)NC(=O)CNC(=O)C(Cc2ccc(O)cc2)NC(=O)CNC1=O (centres undefined) (cyclo(GVGYGWP); configuration not given here)	–	-4.79% [at 15.3 µM]
CC1(C)CC[C@]2(C(=O)O)CC[C@]3(C)C(=CCC4[C@@]5(C)C[C@@H](O)[C@H](O)[C@](C)(CO)C5CC[C@]43C)[C@@H]2[C@@H]1O (some centres undefined)	–	-12%

molecular target: Luciferin 4-monooxygenase (Photinus pyralis) (UniProt P08659); assay: Primary firefly luciferase (FLuc) qHTS assay for identification of artifact compounds. (AID 1845220); conditions: purified firefly luciferase, luminescence, 5 min; series mostly up to 54.1 µM; activity change, negative = inhibition: at the top concentration; note: nearly all actives have a fitted effect of over 60% in size;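 for activity change, negative = inhibition: plate controls were DMSO vehicle for no effect and no enzyme for full effect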
Outline: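 FLuc 10 nM; luciferin 10 uM; ATP 10 uM; Tris-acetate pH 7.6, Mg-acetate 10 mM; 15 min RT preincubation; 5 min reaction; luminescence.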

Structure (SMILES)	outcome	activity change, negative = inhibition
CCCC/C=C\CCCCCc1cc(=O)c2ccccc2n1C	inactive	–
C=C1C(=O)O[C@@H]2C[C@]3(C)[C@@H](CCC(C)=O)[C@@H]3C[C@H]12	–	-11.3%
CC1=C2C[C@H]3OC(=O)[C@H](O)[C@@]4(O)[C@@H](C)[C@@H](O)[C@H](O)C([C@@]2(C)[C@H](O)[C@@H](O)C1)[C@@]34C (some centres undefined)	–	2.07%
O=C(O)c1ccc(NC(=O)[C@H](CC2CCCC2)n2cnc(C(F)(F)F)c2)nc1	inactive	–
CC1(C(=O)O)CCCC2(C)C3CC4C5CC3(CCC12)CC45C (centres undefined)	–	0.123%
O=C(NC/C=C/CN1CCN(c2cccc(Cl)c2Cl)CC1)c1ccc(-c2ccccn2)cc1	inactive	–
CC(=O)NC(C(=O)OC1CCC(C)(C)C2CC=C3C(=O)OCC3C12C)C(C)C (centres undefined)	–	1.49%
CC(=O)OCC1=CCC2C(C)(C)CCCC2(C)C12CCC(C)(CC(=O)O)O2 (centres undefined)	–	0.14%
COC(=O)C(CC1(O)c2ccccc2N2C(=O)C(C)(C)N(O)C21)n1cnc2ccccc2c1=O (centres undefined)	–	2.9% [at 25.7 µM]
COc1ccc(S(=O)(=O)Nc2nc(-c3cccc([N+](=O)[O-])c3)cs2)cc1OC	–	-15.3%
C=CCC/C=C/C#CCCCCCCCC[C@H]1C(=O)O[C@H](C)[C@@H]1O	–	-2.04%
CCOC(=O)COc1ccc2c(c1)C[C@@H](NC[C@H](O)c1cccc(Cl)c1)CC2	–	3.63%
CCCCC(=O)N1c2ccccc2NC2=C(C(=O)CCC2)C1c1ccccc1Cl (centres undefined)	–	1.29%
C[C@H]1[C@H](C)CC[C@]2(C(=O)O)CC[C@]3(C(=O)O)C(=CCC4[C@@]5(C)CC[C@H](O[C@@H]6O[C@@H](C)[C@H](O)[C@@H](O)[C@H]6O)C(C)(C)C5CC[C@]43C)[C@H]12 (some centres undefined)	–	-4.38% [at 25.7 µM]
C=C(C(=O)O)[C@@H]1CC[C@@]2(C)CCC[C@@](C)(O)[C@@H]2C1	–	-17.2%
OC[C@H]1O[C@@H](Oc2cc(O)cc(-c3cc4ccc(O[C@@H]5O[C@H](CO)[C@@H](O)[C@H](O)[C@H]5O)cc4o3)c2)[C@H](O)[C@@H](O)[C@@H]1O	inactive [at 25.7 µM]	–
COc1ccnc(CCc2nc3ncccc3[nH]2)c1	inactive	–
Cc1oc2nc3c(c(NC(=O)CN4CCCC4=O)c2c1C)CCCC3	inactive	–
C/C=C/C1OC2=C(C(=O)OC2(C)O)C(O)C1O (centres undefined)	–	-1.14%
O=C(Nc1ccn(Cc2c(F)cccc2C(F)(F)F)n1)c1c(F)cccc1F	inactive [at 11.6 µM]	–

Structure (SMILES)	outcome	activity change, negative = inhibition
COc1ccc(C(=O)NCc2cc(C(C)C)no2)cc1OC1CCN(C)CC1	–	0.043%
C=C1CC[C@H]2[C@@](C)(CCC(O)[C@@]2(C)CO)[C@@H]1/C=C/C(=C\C(=O)O)C(=O)O (some centres undefined)	–	0.404%
NC(=O)[C@H](Cc1ccccc1)NC(=O)[C@H](CCCN=C(N)N)NC(=O)C12CC3CC(CC(C3)C1)C2	–	0.126% [at 11.6 µM]
COc1cc(C(C)=O)ccc1O[C@@H]1O[C@H](CO)[C@@H](O)[C@H](O)[C@H]1O	–	-3.29%
CCCC(=O)Nc1cccc(NC(=O)c2ccccc2Br)c1	inactive	–
Cc1occc(=O)c1O[C@@H]1O[C@H](COC(=O)CC(C)(O)CC(=O)O)[C@@H](O)[C@H](O)[C@H]1O (some centres undefined)	inactive [at 25.7 µM]	–
Cc1cc(Cn2cnc3c2CC(C(=O)O)N(C(=O)C(c2ccccc2)c2ccccc2)C3)ccc1N(C)C (centres undefined)	–	-9.48%
CSCC[C@H](NC(=O)[C@H](CO)NC(=O)[C@H](CCC(=O)O)NC(C)=O)C(=O)N[C@H](C=O)CC(=O)O (Ac-ESMD-aldehyde)	–	-5.86% [at 11.6 µM]
CCC(=O)OCC(=O)[C@@]1(OC(=O)CC)[C@@H](C)C[C@H]2[C@@H]3CCC4=CC(=O)C=C[C@]4(C)[C@@]3(F)[C@@H](O)C[C@@]21C	–	-2.92%
C[C@@H]1O[C@@H](O[C@@H]2[C@@H](O)[C@H](O[C@H]3[C@H](O[C@H]4CC[C@@]5(C)C(CC[C@]6(C)C5CC=C5[C@@H]7CC(C)(C)CC[C@]7(C(=O)O[C@@H]7O[C@H](CO)[C@@H](O)[C@H](O)[C@H]7O)CC[C@]56C)C4(C)C)O[C@H](C(=O)O)[C@@H](O)[C@@H]3O)OC[C@H]2O)[C@H](O)[C@H](O)[C@H]1O (some centres undefined)	inactive [at 11.6 µM]	–
COc1ccc(CCc2nc3cc(-c4c(C)noc4C)ccc3n2C[C@H](C)N2CCOCC2)cc1Cl	inactive	–
C=C1CCc2occ(C)c2[C@H]2[C@H]1[C@@]13O[C@@]1(C[C@@H](C)[C@H]3OC(C)=O)[C@H]1O[C@@]21C	inactive	–
CC(NC(=O)c1ccccc1N)C(=O)O (centres undefined)	–	-1.56%
CC1(C)COC(=O)[C@@H]1O[C@@H]1O[C@H](CO)[C@@H](O)[C@H](O)[C@H]1O	–	3.2%
O=C(O)CCc1c(C(=O)O)[nH]c2cc(Cl)cc(Cl)c12	inactive [at 25.7 µM]	–
CC1(C)CC[C@]2(C(=O)O)CC[C@]3(C)C(=CCC4[C@@]5(C)C[C@H](O)[C@H](O[C@@H]6O[C@H](CO)[C@@H](O)[C@H](O)[C@H]6O)[C@@](C)(CO)C5[C@H](O)C[C@]43C)[C@@H]2C1 (some centres undefined)	–	-6.04% [at 25.7 µM]
CCC(C)C1NC(=O)C2CCCN2C(=O)C(CC(O)CO)OC(=O)CCNC(=O)C(C)N(C)C(=O)C(C(C)C)N(C)C1=O (centres undefined) (cyclo([X13]PI[NMeV][NMeA][βAla]); configuration not given here)	inactive [at 25.7 µM]	–
CC(C)C1NC(=O)CNC(=O)C2CCCN2C(=O)C(Cc2c[nH]c3ccccc23)NC(=O)CNC(=O)C(Cc2ccc(O)cc2)NC(=O)CNC1=O (centres undefined) (cyclo(GVGYGWP); configuration not given here)	inactive [at 25.7 µM]	–
CC1(C)CC[C@]2(C(=O)O)CC[C@]3(C)C(=CCC4[C@@]5(C)C[C@@H](O)[C@H](O)[C@](C)(CO)C5CC[C@]43C)[C@@H]2[C@@H]1O (some centres undefined)	–	-14.7% [at 25.7 µM]
